High-throughput results from PubChem BioAssay.
Compounds with a hit are over-represented: about 0.9% of the library has one in this group of screens.
B2AR arrestin – agonists driving beta-arrestin recruitment to human beta2-adrenergic receptor; 330,000 compounds, 0.02% hits; Potency, µM (doses to about 46.1 µM), for inactives: at the highest dose activation, hits mostly activators; beta-arrestin recruitment to beta2AR, cell-based reporter; P07550; AID 492947;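 also: potency is read from the fitted curve at half-maximal effect; 0% = DMSO controls and full agonism = EC100 isoproterenol or metaproterenol; nearly all actives have a fitted effect of over 65% in size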
Target sequence (P07550 whole entry, looked up): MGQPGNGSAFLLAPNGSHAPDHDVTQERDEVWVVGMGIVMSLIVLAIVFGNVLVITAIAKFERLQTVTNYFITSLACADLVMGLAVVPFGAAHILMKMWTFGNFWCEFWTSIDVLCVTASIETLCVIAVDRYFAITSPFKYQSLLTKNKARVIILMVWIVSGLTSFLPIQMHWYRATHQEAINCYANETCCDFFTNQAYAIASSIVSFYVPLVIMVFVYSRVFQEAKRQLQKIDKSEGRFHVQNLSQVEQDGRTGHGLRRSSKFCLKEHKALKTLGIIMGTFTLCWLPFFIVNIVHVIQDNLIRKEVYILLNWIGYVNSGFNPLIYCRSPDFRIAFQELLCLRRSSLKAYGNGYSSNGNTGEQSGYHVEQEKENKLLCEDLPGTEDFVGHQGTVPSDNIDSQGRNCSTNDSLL
Eya2 inh – blocks the phosphatase activity of human Eya2; AID 488837; recombinant Eya2, OMFP fluorescence dephosphorylation (OMFP is methylfluorescein phosphate); O00167; Potency, µM (top dose mostly 76.9 µM), for the others: top-dose activity, negative = inhibition, usual class: inhibitors; 330,000 compounds, 0.006% hits; also: potency is read from the fitted curve at half-maximal effect
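Eya2 (0.2 uM) preincubated 10 min at ambient with compound, then OMFP substrate added at 50 uM; 10 min reaction in 50 mM HEPES pH 7.5, 50 mM NaCl, 5 uM MgCl2, 0.05% BSA, 1 mM DTT. Fluorescence read at Ex 485/Em 525 nm.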
Six1-Eya2 blk – blocks human Six1 binding to Eya2. activity change, % (test concentration not listed). Q15475+O00167. AlphaScreen GST-Six1/His-Eya2 binding, biochemical; active compounds read low. 360,000 compounds, 0.56% hits; in the data active = activity change below about -65%; inconclusive = mostly about -30% to -63%
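GST-Six1 + His-Eya2 (5X stock: 250/500 nM); Tris pH 8.0, 300 mM NaCl, 0.05% BSA, 0.02% Tween 20; GSH donor/Ni acceptor beads; 1 h 37 °C dark; AlphaScreen readout.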
L3MBTL1 inh – L3MBTL1 (human) inhibition | AlphaScreen L3MBTL1–H3K9me1 peptide binding | Q9Y468 | 230,000 compounds, 0.66% hits | Potency, µM (series often up to 57.1 µM), without a hit: at the top dose activity, negative = inhibition, hits mostly inhibitors; also: potency is read from the fitted curve at half-maximal effect; nearly all actives have a fitted effect of over 60% in size
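AlphaScreen proximity signal between nickel-chelate acceptor and streptavidin donor beads (final 10 ug/mL) reports binding of 50 nM L3MBTL1 to 75 nM biotin-H3 K9me1 peptide; complex incubated with compounds 30 min at room temperature; cefsulodin titration as control.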
CtBP-E1A blk – CtBP/E1A binding inhibition; AID 651724; AlphaScreen GST-E1A/His-CtBP binding, 1536-well; active compounds read low; activity change, % (test concentration not listed); 340,000 compounds, 0.49% hits; in the data active = activity change below about -65%; inconclusive = mostly about -30% to -63%
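Steps: dispense buffer (Tris pH 8.0, NaCl 300 mM, TCEP 1 mM, BSA, Tween 20); add 5X protein mix (GST-E1A, His-CtBP, 125 nM each); pin 23 nL compound; 2 h at 37 °C, dark; add 5X beads (50 ug/mL); 1 h; read.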
* = called active by the depositor; ? = inconclusive; nt = not tested or not shown; ! = not active in a repeat. Unless noted, calls follow the shape of the dose curve; as a rule, active = well fitted curve in the direction sought with a large enough effect; inconclusive = small, poorly fitted or top-dose-only effect, or another doubt; inactive = no such curve, though single readings can be large; an effect the other way counts as inactive or inconclusive. Unless noted, % is scaled to controls: 0 for no effect and ±100 for the full control effect.

SMILES	B2AR arrestin	Eya2 inh	Six1-Eya2 blk	L3MBTL1 inh	CtBP-E1A blk
COc1ccc(/C=C\C(=O)NCC(=O)N/N=C/c2ccc(O)cc2O)cc1	0%	-22%	-88*	?	-17
CC(C)C1CC(CCNCc2ccc(N(C)C)cc2)(c2ccccc2)CCO1 (stereo unspecified)	0%	1%	-65*	-30%	?
COc1ccc(Br)cc1/C=c1\sc2nc(-c3ccco3)nn2c1=O	0%	-11%	-24	7.9µM*	-2
O=C(O)c1cc(N2N=C(C(F)(F)F)/C(=C/C=C/c3ccco3)C2=O)ccc1Cl	0%	-24%	-78*	1µM*	-11
COc1ccc(-c2coc3c(C)c4oc(=O)c(CCC(=O)O)c(C)c4cc23)cc1	-1%	-5%	-77*	nt	-72*
O=C1NC(c2ccccn2)Nc2sc3c(c21)CCC3 (stereo unspecified)	-1%	-10%	-80*	-2%	-77*
CCCCC(=O)NC(c1ccco1)c1cc(Cl)c2cccnc2c1O (stereo unspecified)	0%	-3%	?	-6%	nt
CN1/C(=C\C(=S)NC(=O)c2ccc([N+](=O)[O-])cc2)C(C)(C)c2ccccc21	0%	-18%	?	-14%	?
CC(=O)c1sc2nc(C)cc(C)c2c1N	0%	12%	8	-6%	23
COc1ccc(CC(N)c2csc(Nc3cc(NCCCO)ncn3)n2)cc1 (stereo unspecified)	nt	nt	-91*	nt	-93*
S=c1[nH]nc(-c2ccccn2)n1/N=C/c1c(Cl)cccc1Cl	-1%	-30%	-80*	20µM*	-1
COc1ccc(NC(=O)CCC(=O)c2cccs2)c(OC)c1	0%	18%	-4	nt	0
CCCCC(=O)NC(c1ccc(C(C)C)cc1)c1ccc2cccnc2c1O (stereo unspecified)	-1%	-3%	-24	0%	-22
COc1cc(C2Nc3cccc4cccc(c34)N2)cc(OC)c1O	0%	-14%	-10	22µM*	8
CN(C)c1ccc(NC(=S)c2ccccn2)cc1	0%	0%	-88*	32µM*	-74*
O=C(CCc1c[nH]c2ccccc12)NC(Cc1ccccc1)C(=O)O (stereo unspecified)	1%	-1%	-4	nt	-17
CCOc1ccc(Br)cc1CNc1ccc2c(c1)OCCO2	0%	-16%	-77*	?	?
COC(=O)c1ccccc1NC(=O)COC(=O)c1ccccc1N=Nc1ccc(N(C)C)cc1	-1%	3%	?	10µM*	?
CC(=O)N1CCN(C(=O)OC2CC3CC2[C@H]2CCCCN2C3=O)CC1 (stereo partly specified)	nt	nt	0	nt	1
Cc1nnc(SCC(=O)Nc2nccs2)o1	4%	-6%	?	nt	-73*
O=C(CSc1cn[nH]n1)Nc1ccccc1C(F)(F)F	-1%	0%	3	nt	?
CC(=O)NC(c1ccco1)c1cc(Cl)c2ccc(N(C)C)nc2c1O (stereo unspecified)	4%	-2%	nt	-24%	nt
c1ccc(-c2ccc(-c3ccccn3)nn2)nc1	0%	-2%	nt	3.5µM*	nt
CCN(CC)C(=O)CSc1nc2c(sc(=S)n2-c2ccc(C)cc2C)c(=O)[nH]1	-1%	10%	2	nt	-2
O=C(CSc1ccc(-c2cccnc2)nn1)Nc1ccc(F)cc1	-1%	5%	21	nt	0
SMILES	B2AR arrestin	Eya2 inh	Six1-Eya2 blk	L3MBTL1 inh	CtBP-E1A blk
O=c1cc(-c2ccccc2)n(S(=O)(=O)c2ccc3ccccc3c2)o1	nt	nt	2	nt	-1
CCCCn1c(NC(=S)Nc2ccccc2)nc2ccccc21	-1%	3%	-14	18µM*	-15
Cc1[nH]c(=O)[nH]c1C(=O)CCCCC(=O)O	-1%	1%	10	0.35µM*	-3
O=S1(=O)CC(N2CCN(CCO)CC2)CN1C1CCCCC1 (stereo unspecified)	nt	nt	1	nt	13
O=C(CNC(=O)C1COc2ccccc2O1)N/N=C/c1ccc(O)cc1O (stereo unspecified)	0%	-1%	-88*	0%	-88*
C#CCN1C(=O)S/C(=C\c2ccc(-c3ccc(Cl)c(C(=O)O)c3)o2)C1=O	-1%	-29%	-5	?	nt
